Article PMC12670160, “A drug-repurposing screen of FDA- and EMA-approved drugs identifies two NF-κB inhibitors active against eumycetoma” (Journal of Antimicrobial Chemotherapy, 2025)
Structures can show the parent of a compound that is named as a salt. The campaign covered roughly 5,300 compounds. About 130 (2.5%) showed an effect of 50% or more. What follows is part of a selection rich in strong results, with near analogues and random picks from the rest. Peptide text beside a SMILES is read from it.

Each compound was assayed on M. mycetomatis strain mm55. Conditions: primary screen, metabolic activity vs growth control; 96 h, 2 µM; inhibitor.
With COC(=O)[C@H](NC(=O)c1cc(-c2ccccc2)nc2ccccc12)c1ccccc1 [ONC0001501, sb218795] the “% viability” value was 80.75%. C=CCN(C)CCCCCCOc1ccc(C(=O)c2ccc(Br)cc2)c(F)c1 [ONC0001825, ro 488071 fumarate] was tested, and the “% viability” value was 29.93%. CN1C(=O)C(Cc2c[nH]c3ccccc23)NC1=S (centres unmarked) [ONC0003684, necrostatin1] was tested, and the “% viability” value was 40.84%. C[C@@H]1[C@H](O)[C@@H](C)/C=C/C=C/CC/C=C/C=C/C=C/C=C/[C@H](O[C@@H]2O[C@H](C)[C@@H](O)[C@H](N)[C@@H]2O)C[C@@H]2O[C@](O)(C[C@@H](O)[C@H](O)CC[C@@H](O)C[C@@H](O)C[C@@H](O)CC(=O)O[C@H]1C)C[C@H](O)[C@H]2C(=O)O [ONC0002036, nystatin] was tested, and the “% viability” value was 93.36%. For O=C1C2CC=CCC2C(=O)N1SC(Cl)(Cl)Cl (stereo not drawn) [ONC0003351, captan], the “% viability” value was 76.61%. In the case of NC(N)=Nc1nc(CSCCC(N)=NS(N)(=O)=O)cs1 [ONC0003248, famotidine], the “% viability” value is reported as 89.34%. CCN(CC)C(=O)N[C@H]1CC2c3cccc4[nH]cc(c34)CC2N(C)C1 (some centres unmarked) [ONC0002019, terguride] was tested, and the “% viability” value was 81.88%. With Cc1ncc(C[n+]2csc(CCO[P@](=O)(O)OP(=O)(O)O)c2C)c(N)n1 [ONC0002796, thiamine pyrophosphate chloride] the “% viability” value was 94.34%. With CN1CCC2=C(C1)c1ccccc1Cc1ccccc12 [ONC0005445, setiptiline] the “% viability” value was 113.1%. With O=C(Nc1cnccc1Cl)N1CCN(Cc2ccc3c(c2)OC(F)(F)O3)CC1 [ONC0001299, jnj42165279] the “% viability” value was 60.28%. For O=S(=O)(NCCCCCCc1ccccc1)c1cccc2c(Cl)cccc12 [ONC0002705, sc9], the “% viability” value was 87.04%. CC(C)NCC(O)c1ccc(N)c(C#N)c1 (centres unmarked) [ONC0003014, cimaterol] was tested, and the “% viability” value was 76.31%. For Cc1ccc(NC(=O)c2ccc(CN3CCC(N(C)C)C3)c(C(F)(F)F)c2)cc1Nc1ncc(-c2cncnc2)cn1 (stereo not drawn) [ONC0004625, bafetinib inno406], the “% viability” value was 85.25%. For Clc1ccc(C(Cn2ccnc2)OCc2ccsc2Cl)c(Cl)c1 (centres unmarked) [Tioconazole], the “% viability” value was 3.335%. In the case of CCCN1CCC[C@H](c2cccc(O)c2)C1 [ONC0002744, r33hydroxyphenylnpropylpiperidine hydrochloride], the “% viability” value is reported as 58.06%. In the case of Clc1ccccc1C(c1ccccc1)(c1ccccc1)n1ccnc1 [Clotrimazole], the “% viability” value is reported as 2.944%. For CC(C)(C)NC(=O)N[C@H](C(=O)N1C[C@H]2[C@@H]([C@H]1C(=O)NC(CC1CCC1)C(=O)C(N)=O)C2(C)C)C(C)(C)C (some centres unmarked) [ONC0001071, boceprevir], the “% viability” value was 43.8%. With Fc1cc(F)c2c(c1)[C@H]1C=CC[C@H]1C(c1cccnc1)N2 (mixture of isomers) [ONC0005186, golgicide a] the “% viability” value was 78.39%. With Cc1cc(NC(=O)C2C(=O)c3ccccc3S(=O)(=O)N2C)no1 (centres unmarked) [ONC0002885, isoxicam] the “% viability” value was 123.7%. CC(=O)O[C@]1(C(C)=O)CCC2C3C[C@H](C)C4=CC(=O)CC[C@]4(C)C3CC[C@@]21C (stereo partly drawn) [ONC0000456, medroxyprogesterone acetate] was tested, and the “% viability” value was 83.76%. For Cc1cccc(Oc2nc3c(C)cccn3c(=O)c2/C=C(\C#N)c2nc3ccccc3s2)c1 [ONC0001281, ccg63802], the “% viability” value was 68.65%. For O=C(O)C=C1NN(Cc2nc3cc(C(F)(F)F)ccc3s2)C(=O)c2ccccc21 [ONC0005526, zopolrestat], the “% viability” value was 123.5%. For CCCCCCCCCCCCCCC[C@@H](O)[C@@H](N)CO [ONC0003442, dihydrosphingosine derythro], the “% viability” value was 75.68%. Cc1cnc(NC(=O)c2cc(Oc3cnc(C(=O)N(C)C)nc3)c3cc(C)oc3c2)cn1 [ONC0005563, pf04937319] was tested, and the “% viability” value was 103.7%. With O=c1[nH]cnc2c([C@@H]3N[C@H](CO)[C@@H](O)[C@H]3O)c[nH]c12 [ONC0001813, forodesine hydrochloride] the “% viability” value was 95.12%. For CCn1c(=O)n([C@H]2CCCN(c3nccc(-c4cc5ccccc5o4)n3)C2)c2ccccc21 [ONC0001458, tcf2], the “% viability” value was 58.53%. With CCCCN(CCCC)CC(O)c1cc(Cl)cc2c1-c1ccc(Cl)cc1/C2=C/c1ccc(Cl)cc1 (centres unmarked) [ONC0000941, lumefantrine] the “% viability” value was 75.53%. With CCCCN(CCCC)CCC(O)c1cc2c(Cl)cc(Cl)cc2c2cc(C(F)(F)F)ccc12 (centres unmarked) [ONC0003518, halofantrinehcl] the “% viability” value was 46.17%. In the case of CNc1nc(-c2ccc3c(N)n[nH]c3c2)cc(N2C[C@@H](C(=O)NC3CCCCC3)CC[C@H]2C)n1 [ONC0002484, gsk2334470], the “% viability” value is reported as 37.41%. With COc1c2occc2cc2ccc(=O)oc12 [ONC0005318, methoxsalen] the “% viability” value was 102.8%. With COc1c2ccoc2cc2oc(=O)ccc12 [ONC0003294, bergapten] the “% viability” value was 47.96%. For O=c1ccc2c(OCCCCOc3ccccc3)c3ccoc3cc2o1 [ONC0000770, pap1], the “% viability” value was 62.21%. For NS(=O)(=O)OC[C@@H]1C[C@@H](n2ccc3c(N[C@H]4CCc5ccccc54)ncnc32)C[C@@H]1O [ONC0001277, pevonedistat hydrochloride], the “% viability” value was 68.15%. Cc1ccc2c(c1)c1c(n2CCc2ccc(C)nc2)CCN(C)C1.Cl.Cl [ONC0000365, latrepirdine dimebon dihydrochloride] was tested, and the “% viability” value was 70.26%. CN1CCN(CCCN2c3ccccc3Sc3ccc(C(F)(F)F)cc32)CC1 [ONC0003239, trifluoperazine hydrochloride] was tested, and the “% viability” value was 119.8%. For CCCCCCCCCC(=O)OCCN1CCN(CCCN2c3ccccc3Sc3ccc(C(F)(F)F)cc32)CC1 [ONC0003289, fluphenazine decanoate], the “% viability” value was 48.22%. With OCCN1CCN(CCCN2c3ccccc3Sc3ccc(C(F)(F)F)cc32)CC1 [ONC0003193, fluphenazine hydrochloride] the “% viability” value was 105.7%. CN1CC[C@@]2(C)c3cc(O)ccc3N(C)[C@@H]12 [ONC0002771, eseroline] was tested, and the “% viability” value was 104.2%. O=C1c2ccccc2C(=O)c2ccccc21 [ONC0002912, anthraquinone] was tested, and the “% viability” value was 73.56%. In the case of c1ccc2c(c1)[I+]c1ccccc1-2 [ONC0002720, diphenyleneiodonium], the “% viability” value is reported as 44.4%. CC(O)COC[C@H]1O[C@@H]2O[C@H]3[C@H](O)[C@@H](O)[C@@H](O[C@H]4[C@H](O)[C@@H](O)[C@@H](O[C@H]5[C@H](O)[C@@H](O)[C@@H](O[C@H]6[C@H](O)[C@@H](O)[C@@H](O[C@H]7[C@H](O)[C@@H](O)[C@@H](O[C@H]8[C@H](O)[C@@H](O)[C@@H](O[C@H]1[C@H](O)[C@H]2O)O[C@@H]8COCC(C)O)O[C@@H]7COCC(C)O)O[C@@H]6COCC(C)O)O[C@@H]5COCC(C)O)O[C@@H]4COCC(C)O)O[C@@H]3COCC(C)O (some centres unmarked) [ONC0003826, hydroxypropylbetacyclodextrin] was tested, and the “% viability” value was 73.6%. For NCCC(=O)N[C@@H](Cc1cnc[nH]1)C(=O)O [ONC0002788, carnosine], the “% viability” value was 115.1%. With CC[C@@H]1C(=O)N(C)c2cnc(Nc3ccc(C(=O)N[C@H]4CC[C@H](N5CCN(CC6CC6)CC5)CC4)cc3OC)nc2N1C(C)C [ONC0005061, bi6727 volasertib] the “% viability” value was 89.64%. CC[C@@H]1C(=O)N(C)c2cnc(Nc3ccc(C(=O)NC4CCN(C)CC4)cc3OC)nc2N1C1CCCC1 [ONC0004589, bi 2536] was tested, and the “% viability” value was 63.71%. In the case of CC(C)CCN1c2nc(Nc3cc(F)c(O)c(F)c3)ncc2N(C)C(=O)C1C (centres unmarked) [ONC0004496, bid1870], the “% viability” value is reported as 46.32%. Nc1nonc1C(=NO)Nc1ccc(F)c(Cl)c1 [ONC0002386, ido5l] was tested, and the “% viability” value was 106.2%. With CN1CCN(C(=O)c2nc3cc(Cl)ccc3[nH]2)CC1 [ONC0003559, jnj10191584] the “% viability” value was 96.39%. O=C(Nc1ccc(Cl)cc1)Nc1ccc(Cl)c(Cl)c1 [ONC0003407, triclocarban] was tested, and the “% viability” value was 109.1%. With O=C(Nc1cnc(Cl)nc1)c1ccc(F)c(F)c1 [ONC0001921, ica069673] the “% viability” value was 29.87%. For O=C(Nc1ccc(Cl)nc1)c1ccc(Cl)cc1 [ONC0002468, ica110381], the “% viability” value was 70.91%. In the case of CC[C@@]1(O)C(=O)OCc2c1cc1n(c2=O)Cc2c-1nc1cc(F)c(C)c3c1c2[C@@H](N)CC3.CS(=O)(=O)O [ONC0003668, exatecan mesylate], the “% viability” value is reported as 59.4%. For C#C[C@]1(O)CCC2C3CCC4=C(CCC(=O)C4)C3CC[C@@]21C (some centres unmarked) [ONC0000393, norethynodrel], the “% viability” value was 78.62%. With O=C(O)c1ccc(CN2CCC(CN[C@@H]3C[C@H]3c3ccccc3)CC2)cc1 [ONC0001137, gsk2879552] the “% viability” value was 48.21%. O=C(COc1ccc(C(=O)c2ccccc2)cc1)NC1CCN(Cc2ccccc2)CC1 [ONC0000156, adiporon] was tested, and the “% viability” value was 92.46%. In the case of O=C(NC1CCN(Cc2ccccc2)CC1)c1ccc(I)cc1 [ONC0003079, 4ibp], the “% viability” value is reported as 71.08%. For C[C@@H](O)[C@H](N)C(=O)N1CCC[C@H]1C(=O)N1CCC[C@H]1C(=O)N[C@H](C(N)=O)[C@@H](C)O [ONC0002215, rapastinel trifluoroacetate] (H-TPPT-NH2), the “% viability” value was 53.54%.
